Shown is part of a subset that was picked to be rich in hits.
ERK EGF inh = EGF-driven ERK pathway inhibition | HEK293-V1b, EGF-stimulated phospho-ERK AlphaScreen | Potency, µM (titrated, usually from 11.5 µM), inactives show top-dose activity change, negative = inhibition, usual class: inhibitors | 130,000 tested, 0.41% active;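 also: potency is read from the fitted curve at half-maximal effect; plate controls were stimulated vehicle wells for no effect and unstimulated vehicle basal for full effect; nearly all actives have a fitted effect of over 55% in size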
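After overnight plating in 1% FBS, HEK293-V1b cells received test compound for half an hour, then a 5 min pulse of EGF (25 nM); ERK phosphorylation in lysates was read by bead-based AlphaScreen.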
pERK EGF inh = reduces EGF-stimulated ERK phosphorylation in HEK293 cells; 60 tested, 60% active; AID 1725; shares compounds with ERK EGF inh; HEK293 EGF-stimulated ERK phosphorylation, AlphaScreen; Potency, µM (highest dose often 57.5 µM), without a hit: top-dose activity change, negative = inhibition, hits mostly inhibitors
c-Raf inh = blocks human c-Raf kinase activity | shares compounds with ERK EGF inh | c-Raf kinase inhibition, homogeneous biochemical assay | activity change, negative = inhibition, % at 76.9 µM | 70 tested, under 10 active | AID 1728
Target sequence (P04049 whole entry, looked up): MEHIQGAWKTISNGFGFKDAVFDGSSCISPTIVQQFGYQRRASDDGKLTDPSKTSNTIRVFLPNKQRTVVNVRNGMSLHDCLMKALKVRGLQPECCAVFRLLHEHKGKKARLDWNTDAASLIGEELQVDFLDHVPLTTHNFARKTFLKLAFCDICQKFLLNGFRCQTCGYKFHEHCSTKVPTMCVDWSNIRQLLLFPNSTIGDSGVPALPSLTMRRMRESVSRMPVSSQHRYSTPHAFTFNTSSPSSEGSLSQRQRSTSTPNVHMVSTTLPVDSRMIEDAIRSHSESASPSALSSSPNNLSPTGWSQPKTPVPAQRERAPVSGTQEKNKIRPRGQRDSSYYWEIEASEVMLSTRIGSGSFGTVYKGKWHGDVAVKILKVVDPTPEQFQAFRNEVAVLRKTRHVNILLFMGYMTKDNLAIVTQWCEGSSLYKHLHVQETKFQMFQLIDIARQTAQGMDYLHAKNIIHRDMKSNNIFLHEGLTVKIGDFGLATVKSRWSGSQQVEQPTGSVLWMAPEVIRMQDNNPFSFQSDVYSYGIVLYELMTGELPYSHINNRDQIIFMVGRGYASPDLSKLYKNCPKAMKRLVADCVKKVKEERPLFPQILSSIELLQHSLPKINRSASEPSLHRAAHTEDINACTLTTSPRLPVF
MEK inh = blocks human MEK1 kinase activity in ERK pathway follow-up. shares compounds with ERK EGF inh. homogeneous MEK kinase activity assay, ERK pathway. Potency, µM (highest dose often 76.9 µM), for the others: at the top dose activity change, negative = inhibition, hits mostly inhibitors. 70 tested, under 10 active
An asterisk follows results filed as active; ? = inconclusive; . = no result shown; [ ] = another dose, or the depositor's remark. Calls follow the shape of the dose curve; as a rule, active = well fitted curve in the direction sought with a large enough effect; inconclusive = small, poorly fitted or top-dose-only effect, or another doubt; inactive = no such curve, though single readings can be large; an effect the other way counts as inactive or inconclusive.

SMILES	ERK EGF inh	others
CCc1cccc2c(-c3ccccc3)c3c(nc12)OCC3	-2%
Cc1ccc(NNc2c(C)nc3ccccc3nc2=O)cc1	.	pERK EGF inh=8.9µM*;c-Raf inh=-6;MEK inh=24%
C=CCN1C(=O)/C(=C/C=C2/N(CC)c3ccc(S(=O)(=O)N(C)C)cc3N2CC)SC1=S	?	pERK EGF inh=?;c-Raf inh=-2;MEK inh=5%
CCN(CC)CCCCn1c(-c2ccccc2)nc2c(NCCOC)nc(C)nc21	-2%
CCN(CC)CCC(=O)Nc1cccc2c1C(=O)c1ccccc1C2=O	5%[57.5 µM]
Cc1cc2ccccn2c1C(=O)Nc1ccccc1	-6%
COC(=O)C1C(O)CC[C@H]2CN3CCc4c([nH]c5ccccc45)C3C[C@H]12 (stereo not given in full)	22%
COc1ccc(CNc2ncnc3cc(Cl)ccc23)cc1	-12%
COc1ccc(NC(=O)N2CC[C@@]3(CCCN(C(=O)c4ccc(OC)cc4)C3)C2)cc1	-9%
O=C(O)c1cccc2c1C(=O)c1ccccc1C2=O	8%
C=CCC(C)(O)CCc1ccccc1 (stereo not given)	1%
COc1ccc2nc3c(cc2c1)Cc1ccccc1-3	13%
CCCn1c(-c2ccc(F)cc2)nc2c(NCCCCN(C)C)nc(C)nc21	4%
C/C=C/C(=O)C[C@H]1CC[C@@H](C)[C@@H](CCO)O1	-16%
CN(C)c1ccc(-c2ccc3ncnc(NCc4ccccc4)c3c2)cc1	8.9µM*	pERK EGF inh=11µM*;c-Raf inh=?;MEK inh=0%
C=C1CCC[C@]2(C)C[C@H]3OC(=O)[C@H](CNCCc4ccccc4OC)C3CC12 (stereo not given in full)	3%
C=C(C(=O)OCC)C(=O)c1ccccc1	-5%
Cc1cc(-c2ccccc2)n(-c2cc(N/N=C/c3ccccc3O)ncn2)n1	10µM*	pERK EGF inh=?;c-Raf inh=-7;MEK inh=-18%
CS(=O)(=O)n1nc(-c2ccc(Cl)cc2)nc1N	-5%
O=C1c2ccc(O)c(O)c2C(=O)c2c(O)ccc(O)c21	7.9µM*	pERK EGF inh=10µM*;c-Raf inh=?;MEK inh=?
CC/C=C\C/C=C\C/C=C\C/C=C\C/C=C\C/C=C\CCC(=O)O[C@H](COCCCCCCCCCCCCCCCC)COP(=O)([O-])OCC[N+](C)(C)C	-6%
COc1ccc(C(=O)c2ccc(Cl)c([N+](=O)[O-])c2)cc1	8.9µM*	pERK EGF inh=16µM*;c-Raf inh=?;MEK inh=-8%
CC(=O)/C(=N/Nc1ccc(Br)cc1)N1CCCc2ccccc21	-3%[57.5 µM]
CCCOc1ccc(/C=N/Nc2ccccc2[N+](=O)[O-])c(O)c1	?	pERK EGF inh=?;c-Raf inh=?;MEK inh=-3%
CN(Cc1ccco1)c1ccnc(-c2ccoc2)n1	6%
SMILES	ERK EGF inh	others
C=CCC(C)(Nc1ccccc1)C(=O)OCC (stereo not given)	-10%
CCc1c(C)nc2ncnn2c1NC1CCCc2ccccc21 (stereo not given)	5%
COc1ccc(N2C(=O)C3C(C2=O)C3(c2ccccc2)c2ccccc2)cc1 (stereo not given)	-4%[57.5 µM]
CC(C)(C)[C@]1(O)CCN2CC3c4ccccc4CCc4cccc(c43)[C@@H]2C1 (stereo not given in full)	-1%
Cc1cc2nc3ccc(=[N+](C)C)cc-3sc2cc1N	?	pERK EGF inh=11%;c-Raf inh=?;MEK inh=?
O=C(Nc1ccc(Cl)c(Cl)c1)c1ccc(Cl)c(Cl)c1	-8%[57.5 µM]
CN1/C(=C\C(=O)c2cccnc2)C(C)(C)c2ccccc21	3%
CS(=O)(=O)N1CCC2(CCCN(Cc3cc(C(F)(F)F)cc(C(F)(F)F)c3)C2)CC1	3%
COCCN(CCOC)c1nc(C)nc2c1nc(-c1ccccc1)n2CC1CCN(C)CC1	4%
C/C(=N\Nc1ccc(S(=O)(=O)Nc2ccccc2)cc1[N+](=O)[O-])c1ccncc1	-4%
O=C(NC1CCCCC1)c1ccc(Cl)c(NC(=O)c2ccccc2F)c1	-14%
O=C(NC(=S)Nc1ccc(CN2CCOCC2)cc1)c1ccc(-c2ccc(Cl)cc2)o1	-1%[57.5 µM]
CN1/C(=C/C(=O)C2CC2)C(C)(C)c2ccccc21	11%
N#CC(C#N)=C1C=CC=CN1/C(=C\c1ccco1)C(=O)c1ccc(Br)cc1	7.9µM*	pERK EGF inh=16µM*;c-Raf inh=?;MEK inh=-23%
Nc1ccc(SC(F)(F)F)cc1	19%
CS(=O)(=O)N1CCC2(CCN(C(=O)Nc3cccc(F)c3)CC2)CC1	0%
CCc1c2c(nc3cccc(OC)c13)OC(CC)C2 (stereo not given)	-2%
c1ccc(Nc2ncnc3sc4c(c23)CCC4)cc1	.	pERK EGF inh=10µM*;c-Raf inh=-32;MEK inh=18%
N#CCCCS(=O)(=O)c1nnnn1-c1ccc(F)cc1Br	-17%
